Screening data: PubChem, several laboratories
A selection: hits, their analogues and other compounds. The true share with any hit is near 3.5%.
UHRF1 MBD2 ctr: UHRF1 methylated DNA binding inhibitors, primary screen, counter-screen for MBD2 inhibitor project, biochemical, TR-FRET, human UHRF1, single concentration; E3 ubiquitin-protein ligase UHRF1 (Homo sapiens), Q96T88; UHRF1 binding to methylated oligo; inhibition, % at 4.4 µM; hit rate 0.75% among 370,000; AID 687016, 2013; in the data active = inhibition above about 21%;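 also: UHRF1 SRA domain binding a hemimethylated CpG hairpin DNA probe; 0% = median of test compound wells and 100% = reference inhibitor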
LEDGF integ inh: blockers of LEDGF/p75-dependent integrase strand transfer – biochemical, TR-FRET, high throughput, primary screen. HIV-1 integrase (with human LEDGF/p75). TR-FRET IN-LEDGF/p75 DNA integration, Eu/Cy5. inhibition, % at 3.7 µM. hit rate 0.64% among 370,000. AID 743269, 2014;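 active = inhibition above the screen-wide mean plus 3 SD, cut at about 13% in these data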;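 also: signal is the Cy5 over europium emission ratio at 671 and 618 nm; 0% = plate median of compound wells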
PG9 binder: binders of HIV-1 gp120 antibody PG9, primary screen, biochemical, TR-FRET; inhibition, % at 6.7 µM; TR-FRET gp120-PG9 antibody binding; hit rate 0.43% among 360,000; HIV-1 gp120 / PG9 antibody interaction; in the data active = inhibition above about 8.5%
rCAG binder: binders of r(CAG) RNA repeats, primary screen, biochemical, fluorescence; r(CAG) RNA repeat, TO-PRO-1 dye displacement fluorescence; inhibition, % at 3 µM; hit rate 1.3% among 370,000; AID 651821, 2012;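 active = inhibition above the plate cutoff, the mean of all test compounds on that plate plus 3 SD, cut at about 35% in these data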;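 also: 0% = DMSO alone and 100% = 100 µM mitoxantrone as full dye displacement; higher means more dye released from RNA so lower well fluorescence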
MBD2 DNA inh: inhibitors of MBD2 binding to methylated DNA, primary screen, biochemical, TR-FRET, DNA-binding domain, human; Methyl-CpG-binding domain protein 2 (Homo sapiens), Q9UBB5; MBD2 binding to methylated oligonucleotide; inhibition, % at 4.4 µM; hit rate 0.31% among 370,000; AID 686964, 2013; in the data active = inhibition above about 13%
Target sequence (Q9UBB5 whole entry, looked up, the tested form may be a part): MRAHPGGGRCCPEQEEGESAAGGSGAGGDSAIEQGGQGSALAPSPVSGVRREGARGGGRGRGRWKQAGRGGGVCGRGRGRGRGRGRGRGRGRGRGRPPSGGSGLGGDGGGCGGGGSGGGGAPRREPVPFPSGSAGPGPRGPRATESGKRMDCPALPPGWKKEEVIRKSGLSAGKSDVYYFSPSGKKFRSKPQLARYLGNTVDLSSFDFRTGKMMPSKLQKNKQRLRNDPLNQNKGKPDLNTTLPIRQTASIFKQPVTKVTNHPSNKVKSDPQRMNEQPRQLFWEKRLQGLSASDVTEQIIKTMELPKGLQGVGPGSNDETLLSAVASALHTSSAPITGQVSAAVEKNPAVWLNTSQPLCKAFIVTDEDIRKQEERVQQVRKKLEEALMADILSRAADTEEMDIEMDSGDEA
DNMT1 inh: human DNMT1 methyltransferase inhibitors, primary screen, biochemical, molecular beacon, fluorescence, HinP1I cleavage, uHTS. inhibition (reported as % activation of signal), % at 10 µM. hit rate 0.83% among 360,000. AID 588458, 2011; in the data active = inhibition above about 50%
rCAG bind conf: small molecules binding CAG repeat RNA – biochemical, fluorescence, confirmation | inhibition, % at 3 µM | hit rate 70% among 4,300 | r(CAG) RNA repeat, TO-PRO-1 dye displacement fluorescence | shares compounds with rCAG binder;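 active = inhibition above a per-plate cutoff, the mean inhibition of sample wells plus 3 SD, cut at about 35% in these data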;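 also: loss of TO-PRO-1 fluorescence as compound displaces dye from 1x1 AA loop RNA; 0% = DMSO only wells and 100% = 100 µM mitoxantrone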
DNA CAG counter: displacement of TO-PRO-1 from CAG DNA duplex, counter-screen for rCAG RNA repeat binder project, biochemical, fluorescence, TO-PRO-1 dye, d(CAG) DNA oligo | shares compounds with rCAG binder | d(CAG) DNA oligo TO-PRO-1 dye displacement | inhibition, % at 3 µM | hit rate 94% among 4,300;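 active = inhibition above its plate's cutoff, the mean test-well inhibition plus 3 SD, cut at about 4.8% in these data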;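 also: 0% = DNA dye mix with DMSO and 100% = 100 µM mitoxantrone; hits displace the dye from DNA and so lower well fluorescence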
* = called active by the depositor; · = not tested or not shown.

SMILES	UHRF1 MBD2 ctr	LEDGF integ inh	PG9 binder	rCAG binder	MBD2 DNA inh	DNMT1 inh	rCAG bind conf	DNA CAG counter
CC(=O)Nc1ccc(-c2ccnc3c2CC(C)(C(=O)NCC2CCOCC2)O3)cc1 (configuration not stated)	1.5	-3.3	0.1	0.4	4.1	-5.6	·	·
Cc1ccccc1NC(=O)NC1(C(=O)N2CCC(C(N)=O)CC2)CCCCC1	-24.0	-0.9	-1.6	1.0	-2.3	1.5	·	·
O=C1NN(c2cccc(Br)c2)C(=O)/C1=C\c1ccc(O)cc1	-5.4	6.0	-5.5	72.0*	-8.2	5.2	26.8	11.5*
CN(Cc1ccccc1)C(=O)c1ccc2sc([C@H]3C[C@H](O)[C@@H](CO)O3)nc2c1	2.5	-2.0	-1.7	-0.9	1.8	-3.4	·	·
COc1ccccc1NC(=O)CSc1sc2c(O)cc(=O)[nH]c2c1C#N	14.8	2.5	-0.1	52.2*	4.7	9.7	17.9	8.2*
CCc1nonc1NC(=O)c1oc2c(C)c(C)ccc2c1C	-0.2	-2.7	-2.1	4.9	1.0	2.0	·	·
NC(Cc1ccc(Cl)cc1)c1csc(NC(=O)Nc2ccccc2)n1 (configuration not stated)	0.1	2.7	2.1	37.8*	4.5	-25.1	22.7	10.8*
COc1ccc2cc(C(=O)Nc3ccc(O)cc3)sc(=O)c2c1OC	-2.2	3.8	-2.5	7.0	-0.7	-3.3	·	·
Cc1ccccc1S(=O)(=O)NC(=O)C1(C)CCN1C(=O)Cc1ccc(C(C)(C)C)cc1 (configuration not stated)	0.4	-1.5	0.2	40.4*	-2.7	1.2	32.6	8.7*
COc1ccc(OCc2cc(C(=O)NC(C)Cc3cccnc3)no2)c(Cl)c1 (configuration not stated)	-2.4	-2.5	3.0	-7.7	-6.5	2.4	·	·
O=C(COC(=O)c1ccc(O)cc1)NCCCc1ccccc1	-3.1	-0.1	-0.2	-2.0	-0.4	2.8	·	·
COc1ccc(NS(=O)(=O)c2ccc(O)c(NC(=O)c3ccc(S(=O)(=O)N4CCCC4)cc3)c2)cc1	1.6	-6.7	-0.9	74.0*	7.9	-1.6	49.8*	17.6*
CC1(C(=O)NS(=O)(=O)c2ccc(Cl)cc2)CCN1C(=O)Cc1cccc2ccccc12 (configuration not stated)	1.4	5.3	-3.0	45.7*	1.9	2.4	31.4	7.6*
CCOc1cc(/C=C(/C#N)c2ccc(F)cc2)ccc1OCc1ccc(C(=O)O)o1	-0.9	3.6	-1.9	69.4*	3.2	-1.1	68.2*	28.6*
CCCCC[C@@H]1C=C(C(=O)O)[C@H](c2ccc3c(c2)OCO3)N1S(=O)(=O)c1ccc(C)cc1	1.2	0.5	-0.6	64.7*	-5.6	4.3	53.8*	20.7*
CCc1nnc(NS(=O)(=O)c2ccc(NC(=O)c3ccccc3OC)cc2)s1	2.8	0.2	-1.1	48.8*	-3.5	0.7	25.3	6.0*
COC(=O)c1sc(-c2ccccc2)cc1NC(=O)C1CC1	-2.9	-3.5	2.1	0.1	0.6	1.8	·	·
CCOC(=O)c1c(C)n(S(=O)(=O)c2ccc(C)cc2)c2ccc(O)c(C(=O)O)c12	-4.5	0.8	1.6	65.9*	-3.8	2.5	64.1*	27.4*
CCC[C@H](/C=C/C(=O)OC(C)(C)C)Sc1ccc(OC)cc1	-0.2	-1.8	·	4.5	-3.6	·	·	·
Cc1ccc(-n2c(SCC(=O)O)nc3c(sc(=S)n3-c3ccc(C)c(C)c3)c2=O)cc1	-0.4	0.9	-1.4	51.1*	-2.8	-1.9	42.0*	13.8*
Cc1ccc(S(=O)(=O)Oc2ccccc2/C=C2/SC(=O)NC2=O)cc1	3.3	-0.8	-0.4	43.9*	4.1	0.0	35.7*	7.0*
